Source: PubChem BioAssay AID488920 (Sanford-Burnham Center for Chemical Genomics, 2010)
Unmarked numbers belong to inactive results. Cut-off read from the data, not from the text of the source: active = IC50 below about 3 µM; inactive = the rest.

Assay: luminescent readout interference, potency – biochemical, luminescence, artefact control for SENP inhibitor project, dose response (AID 488920)
Conditions: luminescence interference counterscreen, spectral interferers

SMILES | IC50 [µM]
COc1cc2c(cc1OC)-c1c(OC)c(OC)cc3c1C(C2)N(C)CC3 (stereo not drawn) | > 5
CCOC(=O)c1c(NS(=O)(=O)c2ccccc2)n(CCCOC)c2nc3ccccc3nc12 | > 5
CCC(C)NC(=O)c1c(N)n(CCCOC)c2nc3ccccc3nc12 (stereo not drawn) | > 5
